Out of some 69,000 compounds screened, about 950 (1.4%) showed an effect of 50% or more. This is one part of a sample in which strong results are shown more often than they occur.
The compounds below were run on Mycobacterium tuberculosis (assay: Cornell M. t heat shock assay; also: in the data most compounds retested in dose-response had high values).
Format: functional, organism-based
Design: dose or concentration left out as unconfirmed

SMILES | Percent Effect
Cc1ccc(CN2CCC[C@@H]3CN(C(=O)c4ccco4)C[C@@H]32)s1.O=C(O)C(F)(F)F | -26.86%
CN(C)Cc1ccccc1NC(=O)c1ccc(C#N)cc1 | -24.53%
CC(Cn1cccn1)NCc1csc(Cc2ccccc2)n1 (centres undefined) | 103.2%
Cc1nc(N2CCCC2)nc2c1CCN(Cc1ccsc1)CC2.O=C(O)C(F)(F)F | 100.4%
Cl.Cn1nc(C2CCN(C(=O)CN3CCCCC3)CC2)c2cccnc21 | -23.31%
COCCN1CCC(CNCc2c[nH]nc2C(C)(C)C)CC1 | -7.94%
COc1cc(C(=O)N(C)C)ccc1NC(=O)c1ccsc1 | -21.05%
Cc1cnn(CC(C)NCc2nc(-c3ccccn3)no2)c1 (centres undefined) | -11.38%
Cc1nc(CNCC2CN(C)CCO2)cs1 (centres undefined) | -7.018%
COCCNC(=O)[C@H]1CN(Cc2sccc2C)C[C@H]2OCC[C@@H]12.O=C(O)C(F)(F)F | -45.09%
CCCOc1ccc(CNc2cncc(-n3cccn3)n2)cc1 | 63.69%
CC(=O)c1ccc(Nc2nc(N)nc3c2nc(C)n3C)cc1 | 10.63%
Cc1ncc(CNCC(C)O)c2cc(C(=O)c3ccc(Br)cc3)oc12.Cl (centres undefined) | 10.59%
c1ccc(-c2nc(CN3CCOC(Cn4cccn4)C3)no2)cc1 (centres undefined) | 2.98%
O=C(O)C(F)(F)F.O=C(c1ccco1)N1CC[C@@H]2O[C@@H](COCCN3CCCC3)CC[C@@H]21 | -12.96%
Cc1cnn(CC2CCCN2CCc2nc3ccccc3c(=O)[nH]2)c1 (centres undefined) | 98.35%
COCCCNC(=O)Cn1c(C)cc(=O)n2nc(-c3cccs3)nc12 | 14.25%
Cc1ccsc1C(=O)N1CC2CC1(C(=O)NCC1CC1)C2 | -11.04%
O=C1C(CS(=O)(=O)Nc2ccccc2)=NC(=O)n2cccc21 | -27.85%
O=C(CS(=O)(=O)c1ccc(Cl)cc1)NC1CCCc2ccccc21 (centres undefined) | 17.58%
Cc1cnc(C(=O)N2CCCC(c3c(C)c(=O)nc4n3CCC4)C2)cn1.Cl (centres undefined) | -2.984%
CN(C)CCN1CCO[C@@H]2CN(C(=O)c3cccs3)CC[C@@H]2C1.O=C(O)C(F)(F)F.O=C(O)C(F)(F)F | -0.5819%
COc1ccc(C)cc1CN1CCn2cccc2C1C (centres undefined) | 86.02%
O=C(c1ccon1)N1CCc2ncnc(NCc3cccnc3)c2CC1 | 1.572%

From ChEMBL document CHEMBL3988442, “University of Dundee, Small-Polar-MMV Screening Library” (2021)
